Measured values published in PubChem BioAssay AID897 (National Center for Advancing Translational Sciences (NCATS), 2007).
This is one part of the list. Inconclusive results are not listed. Unmarked numbers belong to inactive results. Active and inactive are the calls of the source. Calls come from the whole dose curve; as a rule, active = well fitted inhibition curve with a large enough effect in the main read-out, with a control signal flat (not every such curve was filed as active); inconclusive = small, poorly fitted or top-dose-only effect, or a change in a side signal; inactive = no such curve, though single readings can be large or run the other way.

biological target: Caspase-7 (Homo sapiens) (UniProt P55210); experiment: Confirmation Concentration-Response Assay for Allosteric/Competitive Inhibitors of Caspase-7; settings: recombinant caspase-7, fluorogenic substrate cleavage; series mostly up to 57.5 µM; activity change, negative = inhibition: at the top concentration
From the text: NIH Molecular Libraries Screening Centers Network [MLSCN]
NIH Chemical Genomics Center [NCGC]
PI Name: Dr. James Wells,
Dr. Enrique Perez-Paya, Dr.Janice Williams, Dr. Dennis Wolan, a person
The caspases (Cysteine Aspartyl Protease) comprise a related family of 14 dimeric proteases that are critical mediators of apoptosis (programmed cell death) and inflammation. The caspases represent an important class of drug targets for stroke, ischemia, cancer and inflammatory diseases. […] One goal of this project was to identify compounds that act as allosteric inhibitors via stabilizing the procaspase form of the enzyme. Previous work in Well's laboratory has shown that such allosteric inhibitors can be identified and these act by binding at the dimer interface of enzyme (Hardy, Lam et al., 2004).
The biochemical assay was configured using purified caspase 7 at a high enzyme concentration to promote formation of the homodimers and thus facilitate the identification of allosteric inhibitors. […] After initiation of the assay with substrate the plates were rapidly read using an automated robotic system (Kalypsys, Inc.) to maintain consistent timing. […]
Caspase 7 was prepared in buffer (50 mM HEPES pH 7.5, 50 mM KCl, 200 mM NaCl, 10 mM DTT, 0.1% CHAPS) at a concentration of 66.6 nM and 3 uL was dispensed to all wells using black solid Kalypsys 1536-well plates. […] The plates were then exposed using 405 nm excitation/520 nm emission filters for 4 sec and read at 20 sec intervals for 3 min. […]
Concentration-response curves were fitted to the data calculated from slope of the linear regression of fluorescent intensity versus time (the rate). The concentration-effect curves were then classified based on curve quality (r2), response magnitude and degree of measured activity. […] Inconclusive compounds had appreciable concentration-dependent effects on both the measured rate and the interpolated basal fluorescence intensity at the start of the reaction but where the basal fluorescent intensity was marginal (e.g. < 10-fold). […]

Sequence of Caspase-7 (Homo sapiens) (P55210 24-198 limits assumed): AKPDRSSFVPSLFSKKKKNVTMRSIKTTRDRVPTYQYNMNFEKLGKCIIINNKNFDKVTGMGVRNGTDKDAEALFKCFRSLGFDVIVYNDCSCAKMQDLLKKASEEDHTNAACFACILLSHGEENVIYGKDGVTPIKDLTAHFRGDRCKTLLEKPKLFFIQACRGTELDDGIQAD
Sequence of Caspase-7 (Homo sapiens) (P55210 207-303 limits assumed): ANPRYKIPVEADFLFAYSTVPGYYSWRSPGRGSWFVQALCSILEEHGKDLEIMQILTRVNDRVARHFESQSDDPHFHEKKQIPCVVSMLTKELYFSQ

| Structure (SMILES) | activity change, negative = inhibition [%] | Potency |
| --- | --- | --- |
| Cc1nc2c(C(=O)NCc3ccc4c(c3)OCO4)c[nH]n2c(=O)c1Cc1ccccc1F | -50.3 |  |
| N#CC1=C(N)Oc2cc(O)ccc2C1C1CCCCC1 (stereo not drawn) |  | 25.1 µM (active) |
| CCN1C(=O)/C(=C2/Sc3ccccc3N2CCCS(=O)(=O)O)SC1=S | -12.9 |  |
